Source: PubChem BioAssay AID651717 (Broad Institute, 2012)
Screen size: about 1,200 compounds; about 950 (79%) were called active. The set was probably picked from earlier hits. Not all results are given here. Measured potencies and affinities stand elsewhere. Unmarked numbers belong to inactive results.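 Rule for the calls: active = signal rises and fitted curve reaches 40% activity at or below the top valid tested dose, in every replicate test; inconclusive = replicate tests give mixed calls; inactive = the rest, including activity in the opposite direction.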

Assay: Bmi1-luciferase reporter activators in mESC, dose response, esBAF inhibitor project, mouse embryonic stem cells, cherry-pick (AID 651717);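 note: luciferase knocked into Bmi1 locus with EF-1a renilla as cell number control; rising ratio signals esBAF inhibition which derepresses Bmi1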
Conditions: firefly/renilla ratio, 24 h, stronger effect = higher value; at 35 µM unless noted

SMILES	max activity
Cc1ccc(S(=O)(=O)Nc2cccc3c2O[C@@H](CN(C)C(=O)Nc2ccc4c(c2)OCO4)[C@@H](C)CN([C@@H](C)CO)C3=O)cc1	-17.3%
CC(=O)N(C)c1ccc(NCc2cc(=O)oc3cc(C)c(O)cc23)cc1	19.2%
COc1ccc2cc(C(=O)c3ccccc3)c(=O)oc2c1	32.6% [at 4.2 µM]
C[C@@H]1CN([C@@H](C)CO)C(=O)c2cc(NC(=O)Nc3ccc4c(c3)OCO4)ccc2O[C@@H](C)CCCCO[C@@H]1CN(C)S(=O)(=O)c1cn(C)cn1	-11% [at 0.5 µM]
CC1CCN(c2ccc3c(c2)S(=O)(=O)c2cccc(C(=O)NCc4ccc(F)cc4)c2C3=O)CC1	27.9%
Cc1ccc(S(=O)(=O)N(C)C[C@H]2OCCCC[C@H](C)Oc3ccc(NC(=O)Nc4ccc5c(c4)OCO5)cc3C(=O)N([C@H](C)CO)C[C@H]2C)cc1	10.8% [at 16 µM]
C[C@H](CO)N1C[C@H](C)[C@@H](CN(C)C(=O)Nc2ccc3c(c2)OCO3)OCCCC[C@H](C)Oc2ccc(NC(=O)c3ccncc3)cc2C1=O	-9% [at 0.26 µM]
CCC(SC1=Nc2ccccc2C2=NC(CC(C)C)C(=O)N12)C(=O)Nc1ccc2c(c1)OCO2 (configuration not stated)	-19.3%
Cc1ccc(S(=O)(=O)Nc2cccc3c2O[C@H](CN(C)C(=O)Nc2ccc4c(c2)OCO4)[C@H](C)CN([C@H](C)CO)C3=O)cc1	-21.3%
CN(C)c1ccc(C(=O)Nc2cccc(S(=O)(=O)N3CCCC3)c2)cc1	25% [at 16 µM]
C[C@H]1CN([C@@H](C)CO)C(=O)Cc2cc(NC(=O)Nc3ccc4c(c3)OCO4)ccc2O[C@@H]1CN(C)Cc1ccccc1	-4.95% [at 2.1 µM]
C[C@H]1CN([C@@H](C)CO)C(=O)Cc2cc(NC(=O)Nc3ccc4c(c3)OCO4)ccc2O[C@H]1CN(C)Cc1ccccc1	12.3% [at 8 µM]
CCn1c(=N)n(CC(=O)c2ccc(Br)s2)c2ccccc21	15.9%
CN(C)c1ccc(-c2nnn(Cc3ccccc3Br)n2)cc1	-12.5%
CCOC(=O)c1cc(-c2sc(NC(=O)c3ccccc3)nc2C)n(-c2ccc(Br)cc2)n1	24%
O=C(c1ccc2ccccc2c1O)N1CCCCC1	-23.4%
C[C@@H]1CN([C@@H](C)CO)C(=O)c2cc(NS(=O)(=O)c3ccc(F)cc3)ccc2O[C@H]1CN(C)C(=O)Nc1ccc2c(c1)OCO2	-5.95% [at 0.5 µM]
Cc1ccc(S(=O)(=O)NCc2ccccc2)cc1C(=O)NC1CCC(C)CC1 (configuration not stated)	29.1% [at 4.2 µM]
CN(C)Cc1c(C(=O)N/N=C/c2ccccc2OCc2c(F)cccc2Cl)nnn1-c1nonc1N	19.7% [at 4.2 µM]
C[C@H](CO)N1C[C@H](C)[C@@H](CN(C)S(=O)(=O)c2cn(C)cn2)OCCCC[C@H](C)Oc2ccc(NC(=O)Nc3ccc4c(c3)OCO4)cc2C1=O	18.2%
C[C@H]1CCCCO[C@@H](CN(C)C(=O)Nc2ccccc2)[C@@H](C)CN([C@@H](C)CO)C(=O)c2cc(NC(=O)Nc3ccc4c(c3)OCO4)ccc2O1	11.1% [at 4.2 µM]

SMILES	max activity
O=C(O)C/C(=C\c1cc(Br)cs1)c1nc2ccccc2o1	31.8%
Cc1cccc(N2CCN(C(=O)c3ccc4nc(N5CCCCC5)sc4c3)CC2)c1C	-28.5%
O=C(CSc1nnc(Nc2ccccc2F)s1)Nc1cccc(S(=O)(=O)N2CCCCC2)c1	20.6% [at 16 µM]
C[C@H](CO)N1C[C@H](C)[C@@H](CN(C)Cc2ccncc2)Oc2c(NC(=O)Nc3ccc4c(c3)OCO4)cccc2C1=O	39.5% [at 0.26 µM]
O=C1CCC[C@@H]2C[C@@]3(C[C@@H]4CCN1[C@H]24)Nc1cc(Cl)c(Cl)cc1NC3=NCc1ccccc1	15.2% [at 4.2 µM]
CCCCC(=O)c1c(O)c2ccccc2oc1=O	28.9%
O=C(Nc1ccc(F)c(Cl)c1)c1ccccc1NC(=O)C1CCCCC1C(=O)O (configuration not stated)	26.5%
O=C(O)CCN1C(=O)/C(=C\c2cccc(OCC(=O)Nc3ccc(Cl)cc3)c2)SC1=S	38%
O=S(=O)(/N=C(/Nc1nc2ccccc2s1)c1ccccc1)c1ccccc1	34.6% [at 16 µM]
Clc1ccc(CSc2ncn(-c3ccccc3)n2)cc1	27%
Cc1cc(C)n2nc(SCc3nnc(SCc4ccccc4C)s3)nc2n1	26.5%
CN(C)Cc1c(O)ccc2c(=O)c(-c3ccc(Cl)cc3)coc12	24.4%
C[C@H](CO)N1C[C@H](C)[C@@H](CN(C)C(=O)Nc2ccc3c(c2)OCO3)Oc2c(NS(=O)(=O)c3cn(C)cn3)cccc2C1=O	30.6%
COc1ccc2c(c1OC)C(=O)OC2Nc1nc(-c2cc3cc([N+](=O)[O-])ccc3oc2=O)cs1 (configuration not stated)	38.4%
CCOc1ccc(/C=N/NC(=O)c2ccccc2O)cc1CN1CC2CC(C1)c1cccc(=O)n1C2 (configuration not stated)	21.1% [at 16 µM]
O=C(NN=C1CCCC1)c1ccccc1O	17.2% [at 4.2 µM]
C[C@H](CO)N1C[C@H](C)[C@H](CN(C)C(=O)Nc2ccccc2)OCCCC[C@H](C)Oc2ccc(NC(=O)Nc3ccc4c(c3)OCO4)cc2C1=O	-15.5% [at 0.26 µM]
COc1ccc(-c2noc(C3CCCN(C(=O)Nc4ccccc4)C3)n2)cc1 (configuration not stated)	16.1%
C[C@H]1CN([C@@H](C)CO)C(=O)c2cc(NC(=O)Cc3ccccc3)ccc2O[C@H]1CN(C)C(=O)Nc1ccc2c(c1)OCO2	21% [at 0.5 µM]
CN(C)c1ccc(C(=O)Nc2cccc(S(=O)(=O)NC3=NCCCCC3)c2)cc1	11.6% [at 16 µM]
CCOC(=O)C1CCN(Cc2nc3ccc([N+](=O)[O-])cc3c(=O)n2-c2ccc(OC)cc2OC)CC1	8.71% [at 4.2 µM]
